Assay [1] in a line: CCTE_Harrill_HTTr_Apoptosis_MCF7: CCTE's 6-hour Apoptosis Assessment for the High-Throughput Transcriptomics (HTTr) Platform, in MCF-7 cells cultured in DMEM + 10% fetal bovine serum, Harrill Lab (AID 2284011). Put shortly: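 Cells are dosed with test chemicals at eight concentrations and imaged 6 hours later for caspase-3/7 activity using a green fluorogenic detection reagent. Activity is fitted in both directions against DMSO controls.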

The nature of assay [2]: CCTE_Shafer_MEA_acute_burst_number: CCTE's Neural Acute Assay for Single-Electrode Bursts, Shafer Lab (AID 2284013). Put shortly: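 Rat cortical cultures, DIV 13/15; 40 min baseline, then 40 min with compound 0.03-40 uM, 37 C. Spikes: 300-5000 Hz band-pass, threshold 8x rms noise. Readout = % change in single-electrode bursts vs baseline, loss-of-signal fit.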
Assay [3] can be described thus: CCTE_Shafer_MEA_acute_burst_duration_mean: CCTE's Neural Acute Assay for Mean Burst Duration, Shafer Lab (AID 2284014).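 Also: hits are decreases in mean burst duration relative to DMSO controls.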 Put shortly: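 Primary rat cortical neurons on 16-electrode MEA wells, treated on DIV 13 or 15 with compound (0.03-40 uM; ≥3 wells each). 40-min baseline and 40-min exposure recordings at 37 C; percent change in mean burst duration per well versus DMSO.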

Assay [4] is described as follows: CCTE_Shafer_MEA_acute_per_burst_spike_number_mean: CCTE's Neural Acute Assay for Average Number of Spikes Per Burst, Shafer Lab (AID 2284015).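 Also: hits are decreases in mean spikes per burst versus baseline.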 Summed up: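 We recorded spontaneous network firing of rat cortical neurons for 40 min before and 40 min during exposure to compound at 0.03-40 uM, at 37 C. Spikes were detected adaptively at 8x rms noise, and the change in average spikes per burst was fitted against DMSO.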

The nature of assay [5]: CCTE_Shafer_MEA_acute_interburst_interval_mean: CCTE's Neural Acute Assay for Mean Interburst Interval, Shafer Lab (AID 2284016).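 Also: percent change of mean interburst interval versus each well's own pre-dose baseline; curves fitted for decrease in interburst interval relative to DMSO.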 Put shortly:
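MEA recording of spontaneous network bursting in primary rat cortical cultures; mean interburst interval was compared before and after a 40-min compound exposure (0.03-40 uM) and expressed as percent change, relative to DMSO.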

The nature of assay [6]: CCTE_Shafer_MEA_acute_burst_percentage_std: CCTE's Neural Acute Assay for Standard Deviation of Burst Percentage, Shafer Lab (AID 2284018).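 Also: fitted in the negative direction so actives lower burst percentage SD.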 Summed up:
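Primary rat cortical neurons on 16-electrode MEA wells were recorded 40 min at baseline (DIV 13 or 15), then 40 min after compound (0.03-40 uM), at 37 C. Well value is SD across electrodes of spikes-in-bursts/total spikes; endpoint is percent change, DMSO-referenced.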

The nature of assay [7]: CCTE_Shafer_MEA_acute_per_network_burst_spike_number_mean: CCTE's Neural Acute Assay for Average Number of Spikes in a Network Burst, Shafer Lab (AID 2284019). Summed up: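 Primary rat cortical neurons on 16-electrode MEA wells, DIV 13 or 15, 37 C; 40-min baseline then 40-min recording with compound (0.03-40 uM). Spikes per network burst (total spikes/number of bursts) expressed as percent change from baseline, DMSO reference.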

A short description of assay [8]: CCTE_Shafer_MEA_acute_per_network_burst_electrodes_number_mean: CCTE's Neural Acute Assay for Mean Number of Electrodes in a Network Burst, Shafer Lab (AID 2284021).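 Also: curves fitted for decreases only so hits reduce electrodes per burst.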 Put shortly: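 Cultures of rat cortex neurons were exposed on DIV 13 or 15 to compounds at 0.03-40 uM in at least three wells each. Activity over 40 min before and 40 min after exposure at 37 C gave the percent change in electrodes per network burst.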

A short description of assay [9]: CCTE_Shafer_MEA_acute_cross_correlation_HWHM: CCTE's Neural Acute Assay for Cross Correlation at Half Width at Half Maximum, Shafer Lab (AID 2284026).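 Also: percent change per well from pre-dose baseline in spike cross-correlogram half width; hits are a decrease in cross-correlogram half width relative to DMSO.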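 As to outcome: spontaneous network firing of rat primary cortical neurons on multiwell microelectrode arrays.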 Put shortly:
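Primary cortex (rat), MEA, DIV 13/15; compound 0.03-40 uM; 40 min pre + 40 min post at 37 C; spike threshold 8x rms; wells need ≥10 active electrodes; endpoint = % change in cross-correlogram HWHM vs baseline, DMSO negative control.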

A short description of assay [10]: CCTE_Shafer_MEA_acute_synchrony_index: CCTE's Neural Acute Assay for Synchrony, Shafer Lab (AID 2284027).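 Also: network synchrony index of spontaneous spiking in primary rat cortical neurons on MEAs; fitted for loss of signal so actives lower synchrony relative to DMSO.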 Summed up: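 Spontaneous firing of mature rat cortical networks is captured extracellularly on microelectrode arrays at 37 C, with wells needing ≥10 active electrodes. Each compound (0.03-40 uM) is judged by the change in synchrony index from baseline over 40 min.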

Assay [11] deals with Estrogen receptor (Homo sapiens) (UniProt P03372). In words: CCTE_Deisenroth_AIME_384WELL_LUC_Active: CCTE's 384-well Estrogen Receptor Transactivation Assay with AIME metabolic competence (ERTA luciferase; metabolism positive), Deisenroth Lab (AID 2284030; active = hit-call score of the fitted dose curve at least 0.9, where 1 is the maximum). Summed up: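 In this metabolism-positive format, a 2-hour exposure to alginate-immobilized rat S9 precedes a 24 hour luciferase transactivation readout in VM7Luc4E2 cells. Dosing spans 10 concentrations from 0.002 to 200 uM.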

For assay [12] the target is unchanged. The experiment in a line: CCTE_Deisenroth_AIME_384WELL_LUC_Inactive: CCTE's 384-well Estrogen Receptor Transactivation Assay without AIME metabolic competence (ERTA luciferase; metabolism negative), Deisenroth Lab (AID 2284038; active = hit-call score of the fitted dose curve at least 0.9, where 1 is the maximum;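 also: hits raise estrogen receptor luciferase signal so potencies reflect agonists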). Summed up:
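Chemicals (10-point series, 0.002 - 200 uM) were incubated 2 hours with alginate-water microsphere lids lacking S9, then the conditioned medium was transferred to VM7Luc4E2 breast cells for 24 hour. Luciferase induction was read by bioluminescence, fitted upward relative to 17beta-estradiol.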

The target is the same in assay [13]. In words: CCTE_Deisenroth_AIME_384WELL_LUC_Shift: CCTE's 384-well Estrogen Receptor Transactivation Assay with AIME metabolic competence data shift (ERTA luciferase; difference in metabolism positive and negative), Deisenroth Lab (AID 2284041).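 Also: shift is response with S9 minus without S9 so positive means metabolism raised ER signal.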 Summed up:
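Here, parent compounds undergo 2 h phase I metabolism by PB/BNF-induced rat S9 before 24 h transactivation in VM7Luc4E2 cells; the curve models S9-positive minus S9-negative response over a 10-point series.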

Assay [14] can be described thus: CCTE_Deisenroth_AIME_384WELL_CTox_Active: Cytotoxicity Assessment (CTOX) in CCTE's 384-well Estrogen Receptor Transactivation Assay with AIME metabolic competence (metabolism positive), Deisenroth Lab (AID 2284037; active = hit-call score of the fitted dose curve at least 0.9, where 1 is the maximum;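 also: chemicals first conditioned 2 h by alginate-bound induced rat liver S9 before cells; activity means signal loss indicating cell death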). Summed up:
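VM7Luc4E2 breast cells received medium pre-incubated 2 h with chemical over alginate microspheres holding induced male Sprague Dawley rat liver S9; viability read 24 h later by protease-substrate fluorescence. Loss of signal, bidirectional fit, 0.002–200 uM.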

The nature of assay [15]: CCTE_Shafer_MEA_dev_per_burst_spike_percent: CCTE's Neural Network Formation Assay for Percent of Spikes in a Burst, Shafer Lab (AID 2284032).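 As to AC50: fitted as a decrease in burst spike percentage below DMSO baseline.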 Summed up:
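Rat primary cortical neurons on 16-electrode MEA wells, dosed from plating day 0 for 12 days with renewal on DIV 5 and 9; spikes-in-bursts percentage averaged over bursting electrodes, collapsed as AUC across days 5, 7, 9, 12; loss direction versus DMSO.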

The nature of assay [16]: CCTE_Shafer_MEA_dev_active_electrodes_number: CCTE's Neural Network Formation Assay for Number of Active Electrodes, Shafer Lab (AID 2284040; active = hit-call score of the fitted dose curve at least 0.9, where 1 is the maximum;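 also: potency for loss of active electrodes versus DMSO so lower counts are hits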). Summed up:
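Rat cortical primary cultures, 1.5 x 10^5 cells/well, PEI-coated MEA, laminin drop. Continuous exposure DIV 0–12; full media/compound change DIV 5, 9. Readout: electrodes with mean firing ≥5 spikes/min; AUC across days; loss vs DMSO.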

Assay [17] is described as follows: CCTE_Shafer_MEA_dev_burst_rate: CCTE's Neural Network Formation Assay for Burst Rate, Shafer Lab (AID 2284042).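 As to AC50: potency for loss of burst rate below DMSO control.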 Summed up:
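Developmental network assay measuring how 12-day exposure of rat cortical neuron cultures alters bursting on extracellular MEA recordings. Values are AUC of well-mean burst rate across four recording days, relative to DMSO vehicle.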

Assay [18] is described as follows: CCTE_Shafer_MEA_dev_bursting_electrodes_number: CCTE's Neural Network Formation Assay for Number of Bursting Electrodes, Shafer Lab (AID 2284043; active = hit-call score of the fitted dose curve at least 0.9, where 1 is the maximum;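 as to AC50: potency is for loss of bursting electrodes relative to DMSO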). Summed up:
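Primary rat cortical neurons were cultured on PEI-coated 48-well MEA plates (16 electrodes/well) and exposed from plating through day 12, with compound renewed at feeds on DIV 5 and 9. Electrodes bursting ≥1 per 2 min were counted on DIV 5, 7, 9, 12; trapezoidal AUC taken.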

A short description of assay [19]: CCTE_Harrill_HTTr_CellCount_MCF7: CCTE's Cell Proliferation Assessment for the High-Throughput Transcriptomics (HTTr) Platform, Harrill Lab (AID 2284012; active = hit-call score of the fitted dose curve at least 0.9, where 1 is the maximum;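 also: count of Hoechst-stained nuclei per well by high-content imaging in MCF-7 cells; cells exposed to compound for six hours; intended direction is loss of nuclei count meaning fewer cells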). Summed up: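 Nuclei counting (Hoechst, high content imaging) in MCF-7 after a 6 h treatment at eight concentrations. Activity fitted bidirectionally, DMSO as negative control.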
Assay [20] can be described thus: CCTE_Deisenroth_AIME_384WELL_CTox_Inactive: Cytotoxicity Assessment (CTOX) in CCTE's 384-well Estrogen Receptor Transactivation Assay without AIME metabolic competence (metabolism negative), Deisenroth Lab (AID 2284039; active = hit-call score of the fitted dose curve at least 0.9, where 1 is the maximum;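 also: cell viability via live-cell protease substrate cleaved to fluorescent probe; cells exposed 24 h to medium preincubated 2 h with alginate-water beads without S9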). Summed up: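 Fluorescence from a live-cell protease substrate, read after 24 h in VM7Luc4E2 cells, indicated viability. Test medium came from a 2 h AIME step without hepatic S9 (alginate-water microspheres); concentrations spanned 0.002 - 200 uM, single technical replicate per run.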

Inconclusive results are not listed. The source made the active and inactive calls. The calls were made as follows, unless noted: active = hit-call score of the fitted dose curve at least 0.9, where 1 is the maximum; inactive = score below 0.9.

Estrogen receptor (Homo sapiens), sequence (P03372 whole entry, looked up): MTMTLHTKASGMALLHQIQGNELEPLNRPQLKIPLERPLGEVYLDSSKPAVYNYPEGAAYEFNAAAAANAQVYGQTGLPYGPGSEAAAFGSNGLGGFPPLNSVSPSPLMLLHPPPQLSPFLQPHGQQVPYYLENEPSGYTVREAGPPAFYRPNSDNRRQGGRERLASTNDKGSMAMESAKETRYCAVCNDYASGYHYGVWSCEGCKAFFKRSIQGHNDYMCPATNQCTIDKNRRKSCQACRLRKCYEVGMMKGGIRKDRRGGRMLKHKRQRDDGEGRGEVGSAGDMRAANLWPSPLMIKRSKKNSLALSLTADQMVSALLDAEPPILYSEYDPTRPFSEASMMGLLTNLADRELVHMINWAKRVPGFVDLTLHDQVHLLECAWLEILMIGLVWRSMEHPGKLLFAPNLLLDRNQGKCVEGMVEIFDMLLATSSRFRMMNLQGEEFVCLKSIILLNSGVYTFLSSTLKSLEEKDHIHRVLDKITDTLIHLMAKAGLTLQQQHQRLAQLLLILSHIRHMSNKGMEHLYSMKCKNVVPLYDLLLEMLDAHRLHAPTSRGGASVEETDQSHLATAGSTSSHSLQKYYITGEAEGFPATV

Take `N#Cc1cccnc1`: the outcome in assay [1], in assay [2], in assay [3], in assay [4], in assay [5] and in assay [6] was inactive. Moreover, the compound was called inactive in [7], in assay [8], in assay [9], in assay [10], in [11] and in assay [12]. Also, in assay [13], the outcome was inactive.

Turning to `O=c1[nH]c(=O)n(Cl)c(=O)n1Cl`, the compound was called inactive in [14].

The term AC50 denotes the concentration giving half of the maximal activity seen. With `OC(Cc1ccccc1Cl)(Cn1[nH]cnc1=S)C1(Cl)CC1` (stereo not given), the result in [1] was inactive. In addition, the AC50 in assay [15] is 50 µM (active); in assay [16], 37.1 µM (active); in assay [17], 29.4 µM (active); in assay [18], 29.9 µM (active).

For `COc1ccc(N)cc1`, the result in assay [14] was inactive.

Regarding `COc1ccccc1N`, the result in assay [1], in assay [19] and in assay [20] was inactive.

On to `CCOc1ccc(N)cc1`, for which the call in [11], in assay [14], in assay [12], in assay [20] and in [13] was inactive.

Consider `CNC(=O)O/N=C/C(C)(C)S(C)(=O)=O`, for which the result in assay [1], in assay [19], in [11], in assay [14], in assay [12] and in assay [20] was inactive. Besides, the result in [13] was inactive.

On to `CCOCn1c(-c2ccc(Cl)cc2)c(C#N)c(Br)c1C(F)(F)F`, for which the outcome in assay [1] and in assay [19] was inactive. Also, the AC50 in [15] was 6.04 µM (active); in assay [16], 4.74 µM (active); in assay [17] it was 4.86 µM (active); in [18], 4.44 µM (active).

As for `N#CS`, the result in [1], in assay [14] and in assay [20] was inactive.

On to `CC(=O)C(F)(F)C(F)(F)F`, for which the result in assay [15], in assay [17] and in [18] was inactive.

As to `CCCCCCCCCCCCc1cccc(S(=O)(=O)O)c1`, the outcome in assay [1], in assay [2], in assay [3], in [4], in assay [5] and in [6] was inactive. The outcome in assay [7], in assay [8], in assay [9], in [10], in assay [14] and in [20] was inactive.

On to `Cc1ccccc1OP(=O)(Oc1ccccc1C)Oc1ccccc1C`, for which the compound was classed as inactive in assay [2], in [7], in assay [8] and in assay [17]. Moreover, the AC50 in assay [3] is 21.7 µM (active); in assay [4] it was 27.8 µM (active); in [5] it was 23.5 µM (active); in assay [6], 24.2 µM (active); in [9], 23.1 µM (active); in assay [10] it was 28.1 µM (active). The concentration at half-maximal activity (AC50) in assay [15] is 15 µM (active); in [16], 20.2 µM (active); in [18] it was 15 µM (active).

`Oc1cc(Cl)c(Cl)cc1Cl`: the outcome in assay [1], in assay [19], in assay [2], in assay [3], in [4] and in assay [5] was inactive. Besides, the compound was classed as inactive in [7], in assay [8] and in assay [20]. The AC50 in assay [6] is 32.6 µM (active); in [9], 30.2 µM (active); in assay [10] it was 30.5 µM (active); in [14], 100 µM (active).

In the case of `CCC[CH2][Sn]([Cl])([Cl])[CH2]CCC`, the outcome in [1], in [19] and in [13] was inactive. The half-maximal activity concentration (AC50) in [14] is 13.6 µM (active); in [20], 9.65 µM (active).
